Experimental data as given in PubChem BioAssay (NCI).
About 83,000 compounds went through this panel and 20% of them were active in at least one assay; those are over-represented in the sample as a whole.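 The test compound was applied at a single concentration to cells in 96-well plates for 48 hours, and percent growth was recorded.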 Active and inactive are the calls of the source. The calls were made as follows: active = growth percent below 10; inactive = the rest.

Assays:
Assay in all cases: NCI-60 one-dose screen, 48 h (100 = growth as untreated, 0 = no growth, -100 = all killed)
Conditions in all cases: 10 µM unless noted
[1] = tested on: SK-MEL-2 melanoma
[2] = tested on: EKVX NSCLC
[3] = tested on: SN12C renal
[4] = tested on: UO-31 renal
[5] = tested on: TK-10 renal
[6] = tested on: ACHN renal
[7] = tested on: CAKI-1 renal
[8] = tested on: A498 renal
[9] = tested on: CCRF-CEM leukemia
[10] = tested on: MOLT-4 leukemia

Measured: growth

O=S(=O)(NCCCNc1nccc(-c2[nH]c(-c3ccccc3)nc2-c2ccc(F)c(O)c2)n1)c1cccc2ccccc12
inactive: [1] 17.1% | [2] 82% | [3] 63.2% | [4] 75.2% | [5] 72.5% | [6] 59.6% | [7] 77.2% | [8] 73.1% | [9] 17% | [10] 31.4%

COc1ccc(Cn2cc(C#N)c(N)c2C(C)=O)cc1
inactive: [1] 106% | [2] 104% | [3] 89.8% | [4] 95.9% | [5] 99.8% | [6] 103% | [7] 93.6% | [8] 83.9% | [9] 94.7% | [10] 101%

CN1CCN(c2ccc(C(=O)/C=C/c3cc(F)cc(C(F)(F)F)c3)cc2)CC1
inactive: [1] 117% | [2] 88.9% | [3] 75.7% | [4] 53.3% | [5] 144% | [6] 67.9% | [7] 51.5% | [8] 96.9% | [9] 14.1% | [10] 46.8%

Cc1ccc(NC(=O)Nc2nc3ccc([N+](=O)[O-])cc3s2)cc1
inactive: [9] 14.2% | [10] 17.2%
active: [1] -15.2% | [2] 4.01% | [3] 3.41% | [4] 6.85% | [5] 4.02% | [6] 1.63% | [7] -23.2% | [8] -34.8%

C#CCN(C)CCCOc1ccc(NC(=O)CCCCCCCCC(=O)NO)cc1Cl
inactive: [1] 96.7% | [2] 68.8% | [3] 95.9% | [4] 51.7% | [5] 63.1% | [6] 80.4% | [7] 78.6% | [8] 81.1% | [9] 30.5% | [10] 43.2%

Cc1[nH]c(C(=O)Nc2ccccc2OCc2cccc(C(=O)NC3CCCNC3)c2)c(Cl)c1Cl (stereo not given)
inactive: [1] 102% | [8] 66.2%
active: [2] -80.4% | [3] -72.9% | [4] -13% | [5] -75% | [6] -86.8% | [7] -91.3% | [9] 2.33% | [10] -25.3%

C#Cc1cc(C(=O)Nc2ccc(CNCCN3CCOCC3)c(C(F)(F)F)c2)ccc1C
inactive: [1] 104% | [2] 84.7% | [3] 93.5% | [4] 72.7% | [5] 108% | [6] 98.4% | [7] 82.7% | [8] 90.4% | [9] 98.7% | [10] 81.6%

O=C(/C=C/c1cc(Cl)ccc1Cl)Nc1ncc(Cc2ccc(Cl)cc2)s1
active: [3] 9.91% | [6] 3.59% | [7] 2.37% | [8] -32.8%
inactive: [1] 24.4% | [2] 30.2% | [4] 19.3% | [5] 34.1% | [9] 11.1% | [10] 15.2%

CCOC(=O)c1c(NC(=O)c2cccc(C(F)(F)F)c2)sc2c3c(ccc12)OCN(C)C3
inactive: [1] 98.8% | [2] 36.9% | [4] 31.8% | [5] 126% | [7] 44.8% | [8] 84.3%
active: [3] -66.2% | [6] -91.9% | [9] -39.5% | [10] -48.5%

O=C(CSc1nc2ccccc2c(=O)n1-c1ccccc1)N/N=C/c1ccc(Oc2ccc(Br)cc2)cc1
inactive: [1] 93% | [2] 60.7% | [3] 40.7% | [4] 91.5% | [5] 101% | [6] 91.4% | [7] 70.8% | [8] 82.3% | [9] 56.9% | [10] 55.5%

Cn1cc(-c2nn3cc(-c4ccncc4)nc3s2)c2cc(Br)ccc21
inactive: [1] 75.2% | [2] 45.7% | [3] 67.7% | [4] 39.3% | [5] 113% | [6] 68.9% | [7] 56.5% | [8] 81.4% | [9] 29.7% | [10] 12.9%

C=C(C)[C@@H]1CC[C@]2(C(=O)O)CC[C@]3(C)[C@H](CC[C@@H]4[C@@]5(C)C/C(=C/c6ccccn6)C(=O)C(C)(C)[C@@H]5CC[C@]43C)[C@@H]12
inactive: [1] 68.5% | [2] 33.3% | [3] 41.1% | [4] 35.8% | [5] 60.8% | [6] 35.9% | [7] 26.8% | [8] 61.7% | [9] 21.8% | [10] 29.4%

CCCC/C(=C\c1ccc(O)c(O)c1)C(=O)NC(Cc1ccccc1)C(=O)C(=O)NCCc1ccc(OC)cc1 (stereo not given)
inactive: [1] 98.8% | [2] 83.3% | [3] 95.3% | [4] 93.4% | [5] 107% | [6] 96.2% | [7] 96.5% | [8] 85.7% | [9] 97% | [10] 85.4%

COc1cc(C(=O)c2cc(C(C)=O)c3c(C)cccn23)cc(OC)c1OC
active: [8] -10.4%
inactive: [1] 98.9% | [2] 99% | [3] 80.9% | [4] 75.6% | [5] 108% | [6] 97.9% | [7] 84.5% | [9] 96.1% | [10] 92.5%

CCCCCCN1C=C/C(=C\C(=O)n2ccc3ccccc32)c2ccccc21
inactive: [1] 76% | [2] 36.3% | [3] 67.6% | [4] 52% | [5] 114% | [6] 66.3% | [7] 61% | [8] 97.5% | [9] 54.8% | [10] 62%

Nc1cc(C(=O)N/N=C\c2ccc(OC(F)F)c(OC3CCCC3)c2)nn1CC(O)c1ccccc1 (stereo not given)
inactive: [1] 101% | [2] 104% | [3] 105% | [4] 76.5% | [5] 112% | [6] 105% | [7] 81.9% | [8] 100% | [9] 92.3% | [10] 78.5%

CC(=O)OCCCCN1C=C/C(=C\C(=O)n2ccc3ccccc32)c2ccccc21
inactive: [1] 113% | [2] 75% | [3] 108% | [4] 71.6% | [5] 147% | [6] 94.8% | [7] 79.8% | [8] 121% | [9] 102% | [10] 98%

O=C(CCCCCCNC(=O)C(O)(O)C(F)(F)F)Nc1nc2ccccc2s1
inactive: [2] 27.5% | [3] 10.8% | [9] 22.6% | [10] 15.6%
active: [1] -7.95% | [4] -9.93% | [5] -3.74% | [6] -22.7% | [7] -17.8% | [8] -21.7%

N#Cc1nc(-c2ccc(Cl)cc2)oc1N1CCC(S(=O)(=O)N2CCOCC2)CC1
inactive: [1] 114% | [2] 105% | [3] 94.1% | [4] 73.2% | [5] 113% | [6] 100% | [7] 89.7% | [8] 102% | [9] 108% | [10] 104%

O=C(O)c1ccc(-n2c(=O)n(-c3cccc(C(F)(F)F)c3)c(=O)c3cc(-c4ccc(F)cc4F)ccc32)cc1
inactive: [9] 19.5%
active: [1] -32% | [2] 5.67% | [3] -5.12% | [4] 8.03% | [5] 4.33% | [6] 1.36% | [7] -6.76% | [8] -20.5% | [10] 4.7%

CC1(C)CC[C@]23CC[C@]4(C)[C@H](CC[C@@H]5[C@@]6(C)CC[C@H](N)C(C)(C)[C@@H]6CC[C@]54C)[C@H]2[C@H]1OC3
active: [7] 1.94% | [9] -5.4% | [10] -13.3%
inactive: [1] 108% | [2] 63.1% | [3] 79.1% | [4] 82.7% | [5] 135% | [6] 36.5% | [8] 108%

CSc1ccc(/C(=N/N=C(N)N)c2ccc(F)cc2)cc1
active: [8] 5.39% | [9] 5.74% | [10] -2.76%
inactive: [1] 48.6% | [2] 36.6% | [3] 36.9% | [4] 30.5% | [5] 39.1% | [6] 35.8% | [7] 15.6%

COc1ccc(/C=N/NC(=O)c2c(N)nn(C)c2Nc2ccccc2)cc1Oc1ccccc1
inactive: [1] 101% | [2] 88.1% | [3] 95.5% | [4] 71.7% | [5] 102% | [6] 95.8% | [7] 86.6% | [8] 98.6% | [9] 94.3% | [10] 90.4%

O=C(Nc1ccc(N2CCOCC2)cc1)Nc1ccc2c(ccn2C(=O)c2cccc(F)c2)c1
inactive: [1] 77.2% | [2] 73.9% | [3] 74.2% | [4] 102% | [5] 86.9% | [6] 61.8% | [7] 42.3% | [8] 87.7% | [9] 82.4% | [10] 83.6%

Cc1ccc(-c2nc(SCC(=O)c3ccccc3)nc(Nc3ccc(S(N)(=O)=O)cc3)c2C#N)cc1
inactive: [1] 95.7% | [2] 99.8% | [3] 63% | [4] 74.9% | [5] 67.5% | [6] 89.7% | [7] 51.5% | [8] 104% | [9] 82% | [10] 86.5%

O=S(=O)(Oc1ccc(-c2cn3ccoc3n2)cc1)c1cccc(C(F)(F)F)c1
inactive: [1] 104% | [2] 102% | [3] 96.2% | [4] 93.1% | [5] 85.4% | [6] 102% | [7] 86.9% | [8] 88.8% | [9] 106% | [10] 103%
